TRHR enhancer = allosterically enhances the human TRH receptor | P34981 | TRHR cells, fluo-8 calcium fluorescence, EC20 TRH enhancement | enhancement, % at 2 µM | 0.66% of 360,000 active | AID 493056; in the data active = enhancement above about 30%
Target sequence (P34981 whole entry, looked up): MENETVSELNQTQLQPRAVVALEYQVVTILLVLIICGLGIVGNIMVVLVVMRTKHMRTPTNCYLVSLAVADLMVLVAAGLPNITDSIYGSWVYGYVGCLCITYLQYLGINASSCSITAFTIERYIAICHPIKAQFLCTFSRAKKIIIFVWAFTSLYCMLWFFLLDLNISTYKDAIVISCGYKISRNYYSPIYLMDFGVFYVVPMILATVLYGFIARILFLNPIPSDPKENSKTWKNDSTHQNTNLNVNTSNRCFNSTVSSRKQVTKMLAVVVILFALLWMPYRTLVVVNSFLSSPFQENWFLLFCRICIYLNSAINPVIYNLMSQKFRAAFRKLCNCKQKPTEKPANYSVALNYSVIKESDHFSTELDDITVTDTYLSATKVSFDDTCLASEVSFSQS
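TRHR-expressing cells loaded with fluo-8 calcium dye were read kinetically (ex 480/em 530) during compound addition, then stimulated with an EC20 of TRH (10 nM final). Enhancement of the Gq-mediated intracellular calcium response was scored.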
D1 ag = human D1 receptor agonism | HEK293 T-REx D1 cells, calcium flux, agonist mode | AID 504660 | activation, % at 2 µM | 1% of 360,000 active
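Inducible HEK293 T-REx D1 cells, force-coupled to calcium signalling, were plated at 4000 cells/well with tetracycline and held overnight at 30 C. After no-wash calcium dye loading, compound-evoked calcium rise over 180 s flagged agonists.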
TRHR agonist = agonists of human TRH receptor; TRHR cells, calcium flux fluo-8, FDSS agonist mode; activation, % at 2 µM; 0.18% of 360,000 active; AID 493084
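Steps: seed TRHR cells overnight; add fluo-8 no-wash Ca dye, RT 30 min–1.5 h; record 10 s baseline; pin-transfer compounds; monitor fluorescence 1 cycle/s for the agonist window. Calcium increases flag candidate agonists.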
D1 PAM = enhances dopamine response at the human D1 receptor; P21728; HEK293 TREx D1 cells, calcium flux, dopamine EC20 potentiation; potentiation, % at 10 µM; 0.036% of 360,000 active; in the data active = potentiation above about 30%
D1 antagonist = human D1 dopamine receptor antagonism. 3.2% of 360,000 active. AID 504652. P21728. activity change, negative = inhibition, % at 10 µM. HEK293 TREx D1 cells, calcium flux, dopamine EC80; hits give low values; in the data active = activity change below about -30%
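Tetracycline-induced HEK293 Trex D1 cells, force-coupled to calcium, dye-loaded; compounds added and read 180 s, then EC80 dopamine added and calcium flux tracked kinetically another 180 s.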
Large screens that a line does not name were inactive; ! = repeats disagree. This is a sample that favours compounds with a hit; in the whole collection about 4.7% have one here. Cut-off read from the data, not from the text of the source, unless noted: active = activation above about 30%; inactive = the rest.

COc1ccc(CNC(=O)c2cc3cccc4c3n2CC(C)S4)cc1 (centres undefined)	none
CCOC(=O)c1c(C)[nH]c(C)c1S(=O)(=O)NCCN1CCN(c2cc(Cl)ccc2C)CC1	D1 antagonist -42
Fc1ccccc1C(NCCc1ccc(Cl)cc1)c1nnc(-c2ccccc2)o1 (centres undefined)	none
COc1ccc(C(=O)CN2C3=NCCCN3c3ccccc32)cc1OC	D1 antagonist -44
Cn1nccc1NC(=O)Nc1cccc(Cl)c1Cl	D1 antagonist -33
Cc1ccc(CNc2ncnc3c2c(-c2ccccc2)cn3-c2ccccc2)cc1	none
COc1c(C)cc(Br)cc1C(=O)Nc1ccc(S(N)(=O)=O)cc1	D1 antagonist -61
CCCOc1ccc(C(=O)Nc2ccc(CN3CCOCC3)cc2)cc1	none
CCOC(=O)c1cnc(Nc2nc3ccccc3o2)nc1CN1CCN(C)CC1	D1 antagonist -56
COc1ccc(NC(=O)c2sc3nc(Cc4ccccc4)cc(C(F)(F)F)c3c2N)cc1OC	TRHR enhancer 32
Cc1nn(-c2ccccc2)c(Cl)c1CN(C(=O)CCl)c1ccc(Cl)cc1	D1 antagonist -57.3
CN(C)S(=O)(=O)c1ccc(NC(=O)C2COc3ccccc3O2)cc1 (centres undefined)	none
O=C(O)CCCC(=O)N1CCN(c2ncccn2)CC1	D1 antagonist -36.0
CCC1CCCCN1S(=O)(=O)c1ccc(NC(=O)c2nc(SC)ncc2Cl)cc1 (centres undefined)	none
O=C(CSC(=S)N1CCOCC1)Nc1ncc2c(n1)CCCC2=O	none
COc1ccccc1NC(=O)C(=O)NCC(c1cccnc1)N1CCc2ccccc2C1 (centres undefined)	none
O=C1c2ccccc2C(=O)N1CCCCN(C(=O)c1cc([N+](=O)[O-])cc([N+](=O)[O-])c1)c1ccc(Cl)cc1	D1 antagonist -51
Cc1ccc(N2CC(NC(=O)c3cc4ccccc4o3)CC2=O)cc1 (centres undefined)	none (no result: D1 antagonist)
Cc1nc2scc(C)n2c(=O)c1S(=O)(=O)N1CCN(c2ccc([N+](=O)[O-])cc2)CC1	D1 antagonist -53
O=C(NCc1nnc(-c2cc3ccccc3[nH]2)s1)c1ccccc1	none
COc1ccc(C(=O)N2CC(=O)Nc3ccc(C)cc3C2c2ccccc2)c(OC)c1 (centres undefined)	D1 antagonist -45
CN(C)c1ccc(NC(=O)CSC2=Nc3ccccc3C3=NC(CC(=O)NCc4ccc5c(c4)OCO5)C(=O)N23)cc1 (centres undefined)	none
CC(CNC(=O)CN1C(=O)COc2ccc(S(=O)(=O)N3CCCCCC3)cc21)c1ccccc1 (centres undefined)	none
CCCCNC(=O)CSc1nnc(-c2ccc(S(=O)(=O)N3CCCC3)cc2)n1C	D1 antagonist -68
COc1ccc(OCC(=O)Nc2nnc(S(=O)(=O)N3CCc4ccccc43)s2)cc1	none
O=C(Nc1ccc(NC(=O)c2ccco2)cc1)c1ccco1	TRHR enhancer 31
Cc1ccn2c(-c3csc(NCc4ccccc4)n3)c(C)nc2c1	D1 antagonist -33
COCCCNC(=O)CSc1nc2cc3c(cc2c(=O)n1CCCCCC(=O)NCc1ccc(OC)cc1)OCO3	none
CCOC(=O)c1ccc2nc(C)cc(Nc3ccc(OC(C)C)cc3)c2c1	none
Cc1ccc(S(=O)(=O)n2nc(OC(=O)c3cccs3)cc2N)cc1	none
O=C(Nc1ccc(-c2csc(Nc3ccccc3)n2)cc1)c1cccc(C(F)(F)F)c1	D1 antagonist -47
COc1ccc(C(=O)Nc2nc3n(n2)C(c2ccccc2)C=C(c2ccccc2)N3)cc1 (centres undefined)	D1 ag 32
CC1(C)C=C(c2ccc(C=O)s2)CC(C)(C)N1C=O	D1 antagonist -31
CCn1c(SCC(=O)N/N=C/C=C\c2ccco2)nc2ccccc21	D1 antagonist -34.8
COC(=O)c1ccccc1Oc1ccc(NC(=O)c2ccco2)cc1	D1 antagonist -37
CCOc1ccccc1NC(=O)NC1CCCc2ccccc21 (centres undefined)	D1 antagonist -33
COC(=O)CSC1=NS(=O)(=O)c2ccccc21	TRHR enhancer 39.2
Cc1c(C)n(C)c2ccc(C(=O)NCCCN3CCN(c4ccccc4F)CC3)cc12	none
Cc1nc2sc3c(c2c(=O)[nH]1)CCC3	none
CC(=O)Nc1ccc(Nc2cc(-c3ccccc3)nc3ncnn23)cc1	TRHR enhancer 38
CCOCCCn1c(SCC(=O)Nc2ccccc2OC)nc2c(oc3ccccc32)c1=O	none
CCOc1ccc(-n2c(SCc3nc(-c4ccc(OC)cc4)no3)nnc2-c2ccncc2)cc1	none
COc1ccccc1N=Nc1ccc(O)c2ncccc12	none
Cc1ccccc1N1CCN(C2CCCN(C(=O)CN3CCCC3=O)C2)CC1 (centres undefined)	none
COc1ccc(C(CCNCc2ccccc2)c2ccc(F)cc2)cc1 (centres undefined)	none
Cc1ccc(NC(=O)C(Cc2ccccc2)NS(=O)(=O)c2ccc3c(c2)CCC(=O)N3)cc1 (centres undefined)	none
COC(=O)C1CCN(C(c2ccccc2Cl)c2sc3nc(-c4ccco4)nn3c2O)CC1 (centres undefined)	none (no result: D1 antagonist)
Cc1nn(Cc2ccc(Br)cc2)c(C)c1NC(=O)c1nn(C)cc1Cl	TRHR enhancer 31, D1 antagonist -39
O=C(CN1CCC(Cc2ccccc2)CC1)NCCc1ccc(F)cc1	none
Cc1ccc2c(=O)c(C(=O)c3ccc(Cl)cc3)cn(CC(=O)Nc3ccc4c(c3)OCCO4)c2n1	none
Cc1cccc(C)c1NC(=O)Cn1c(=O)n(Cc2ccc3c(c2)OCO3)c(=O)c2oc3ccccc3c21	none
COc1ccc(CNC(=O)Cc2coc3ccc(C)cc23)cc1	D1 antagonist -34.7
COc1ccccc1Cc1nc2ccccc2nc1SCC(=O)N1CCCCC1	none
CC(C)(C)c1cc[n+](-c2[nH]c(=O)sc2/C=N/NC([S-])=Nc2ccccc2)cc1	D1 ag 91
COc1ccc(C(=O)/C(C#N)=N/Nc2ccccc2[N+](=O)[O-])cc1	none
NS(=O)(=O)c1ccc(NC(=O)/C=C/c2ccc3c(c2)OCO3)cc1	D1 antagonist -48
O=C(COc1ccc(Cl)cc1)Nc1ccccc1C(=O)NCc1cccnc1	D1 ag 88
COc1ccc(CCNC(=O)CCn2c(=O)c3ccccc3n(Cc3c(C)cc(C)cc3C)c2=O)cc1OC	none
Cc1ccc(NC(=O)c2ccc(-n3c(C)nnc3C)cc2)cc1F	none
Cc1ccc(S(=O)(=O)n2nc(-c3ccc(Cl)cc3)nc2NCc2ccc(F)cc2)cc1	D1 antagonist -48.0
Cn1cc(C(=O)c2ccccc2)cc1-c1nc2ccccc2n1C	D1 antagonist -31
Cc1ccc(CNC(=O)CSc2nc3ccsc3c(=O)n2-c2ccc(Br)cc2)cc1	none
CN1c2cccc3cccc(c23)N(C)C1c1cccs1	none
COc1ccc(OC)c(N(C)S(=O)(=O)c2ccc3c(c2)NC(=O)CC(=O)N3)c1	none
O=C(CSc1nc(=O)[nH]c2c1CCC2)NCc1ccc(F)cc1	none (no result: D1 antagonist)
COc1cccc(CSc2nc3n(n2)C(CC(C)C)C(C(=O)Nc2ccccc2C)=C(C)N3)c1 (centres undefined)	none
CC1CCCCN1C(=O)Cn1c(=O)n(CCC(=O)NCc2ccco2)c(=O)c2sccc21 (centres undefined)	TRHR enhancer 35
COc1ccc(S(=O)(=O)N(CC(=O)Nc2ccccc2Br)Cc2ccccc2)cc1	D1 ag 44
